We go through 20 compounds from PubChem BioAssay (NCATS).

Several values for one entry are separate records, joined by “and”; a condition that tells them apart may be missing. Identical values can stand only once. Inconclusive results are not listed. Activity calls are given as the source filed them. Unless noted, calls come from the whole dose curve; as a rule, active = well fitted curve in the direction sought with a large enough effect; inconclusive = small, poorly fitted or top-dose-only effect, or another doubt; inactive = no such curve, though single readings can be large; an effect the other way counts as inactive or inconclusive.

The nature of assay [1]: Cytotoxicity counterscreen for NFkB agonists and antagonists (AID 624476).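 Note: cells exposed to compound for 48 hours.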 Note: potency is the fitted concentration of half-maximal effect. A general note: Counterscreens check selectivity or assay interference.
A short description of assay [2]: qHTS Assay for Identification of Small Molecule Agonists for NFkB Signaling Pathway. (AID 624478). Note: 0% is about no effect. Summed up: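 NFkB-bla ME-180 cells carry a beta-lactamase reporter. They received compound plus TNF alpha at 10 pM final (its EC50) for 5 h at 37 C. Reporter activity was read as 460/530 nm emission ratio after 2 h LiveBLAzer substrate loading.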
On the technique in general: Quantitative high-throughput screening tests each substance at several concentrations.

A short description of assay [3]: qHTS Assay for Identification of Small Molecule Antagonists for NFkB Signaling Pathway. (AID 624479; calls by dose curve;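 note: pathway stimulated with TNF alpha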; note: potency is the fitted concentration of half-maximal effect).
Assay [4] in a line: Cell Proliferation Assay against the TMD8 Cell Line (AID 651645).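 Note: cells exposed to compound for 48 h before reading.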 As to conditions: TMD8 DLBCL cell line proliferation/viability; at 46.1 µM (top of the series). In a few lines:
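Viability by CellTiter-Glo after 48 h compound exposure of 500 log-phase TMD8 cells per well (RPMI, 5% FBS). Percent activity scaled between DMSO (100%) and 9.2 uM final bortezomib (0%).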

Assay [5] can be described thus: Cell Proliferation Assay against the HBL1 Cell Line (AID 651646).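 Note: cells exposed to compound for 48 h before reading.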 As to conditions: HBL1 DLBCL cells; at 46.1 µM (top of the series). Summed up: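 Luminescent ATP read-out (CellTiter-Glo) after 48 h compound exposure of HBL1 cells at 37 °C; percent activity was scaled between DMSO as 100% and 9.2 uM bortezomib (final) as 0%.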
Assay [6] can be described thus: Cell Proliferation Assay against the TMD8 Cell Line (Caspase readout at 16 hrs) (AID 651712). Note: potency is the fitted concentration of half-maximal effect. Summed up:
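Apoptotic response of TMD8 cells was judged from caspase 3/7 activation following a 16 hour compound incubation at 37 °C. Luminescent signal was converted to percent activity, with DMSO set as 0% and 9.2 uM final bortezomib as 100%.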

Assay [7] concerns the target Luciferin 4-monooxygenase (Photinus pyralis) (UniProt P08659). The assay is described as follows: Biochemical firefly luciferase enzyme assay for NPC (AID 624030).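 Note: purified P. pyralis luciferase at 10 nM with luciferin and ATP substrate; 0% = DMSO and -100% = full luciferase inhibition by PTC124 control; nearly all actives have a fitted effect of over 70% in size.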 In a few lines:
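Direct inhibition of firefly luciferase enzyme (10 nM final, 50 mM Tris Acetate) assessed by luminescence within 5 minutes. Percent activity scaled between DMSO and PTC124 positive control, with concentration-effect curves classified by fit quality and response.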

A short description of assay [8]: Cell Proliferation Assay against the TMD8 Cell Line (Caspase readout at 8 hrs) (AID 651713). Note: potency is the fitted concentration of half-maximal effect. Summed up: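 TMD8 cells in RPMI plus 5% FBS were treated with compound for 8 h at 37C. Caspase 3/7 activation was read by Caspase-Glo luminescence. Percent activity was scaled from DMSO (0%) to 9.2 uM bortezomib final (100%).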

Chain of Luciferin 4-monooxygenase (Photinus pyralis) (P08659 whole entry, looked up): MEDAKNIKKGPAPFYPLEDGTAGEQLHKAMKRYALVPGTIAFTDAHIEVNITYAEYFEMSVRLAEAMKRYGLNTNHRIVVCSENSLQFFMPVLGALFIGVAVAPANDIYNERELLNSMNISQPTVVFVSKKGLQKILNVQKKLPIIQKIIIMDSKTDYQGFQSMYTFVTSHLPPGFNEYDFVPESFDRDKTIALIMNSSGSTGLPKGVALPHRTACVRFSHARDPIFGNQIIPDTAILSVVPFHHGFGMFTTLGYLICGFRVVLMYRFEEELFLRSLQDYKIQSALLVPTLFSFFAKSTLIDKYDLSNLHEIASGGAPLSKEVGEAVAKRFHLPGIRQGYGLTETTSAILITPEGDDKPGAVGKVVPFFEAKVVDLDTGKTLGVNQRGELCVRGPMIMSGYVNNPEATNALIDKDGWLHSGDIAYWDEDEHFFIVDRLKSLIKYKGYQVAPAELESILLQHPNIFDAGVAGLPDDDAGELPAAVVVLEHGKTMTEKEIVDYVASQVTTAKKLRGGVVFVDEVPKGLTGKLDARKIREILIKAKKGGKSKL

On to `Cc1ccc(-c2ncn(-c3ccc(Nc4nccc(-c5cccc(N6CCOCC6)c5)n4)cc3)n2)cn1`, for which the Potency is 0.935 µM (active) in assay [1], 0.237 µM (active) in assay [3] and 0.0105 µM (active) in assay [6]. In assay [2], the result was inactive. Also, the viability (% of control) in assay [4] is 0.9%. For the same compound, the viability, percent of control in assay [5] is 0.21%.
Take `C=C1C(=CC=C2CCC[C@]3(C)[C@@H]([C@H](C)C=C[C@H](C)C(C)C)CC[C@@H]23)C[C@@H](O)C[C@@H]1O`: the Potency entry in assay [7] was “inactive”. Moreover, the call in assay [2] was inactive. The Potency in assay [3] is 21.1 µM (active).
In the case of `CN(C)CC=CC(=O)Nc1cc2c(Nc3ccc(F)c(Cl)c3)ncnc2cc1O[C@H]1CCOC1`, the results for the Potency in assay [1] and in assay [3] were 29.6 µM (active) and 13.3 µM (active), respectively. For the same compound, the compound was called inactive in assay [2]. Further, the viability (% of control) in assay [4] worked out at 0.0294%. For the same compound, the viability, percent of control in assay [5] turned out to be 1.34%.
Consider `CNC(=O)c1cc(Oc2ccc(NC(=O)Nc3cc(C(C)(C)C)nn3-c3ccc4ncccc4c3)c(F)c2)ccn1`, for which the values for the Potency in assay [1] and in assay [3] were 2.64 µM (active) and 0.0421 µM (active), respectively. Also, the outcome in assay [2] was inactive. The viability (% of control) in assay [4] was determined as 2.72%. Moreover, the viability, percent of control in assay [5] came to 58.7%. Moreover, the Potency entry in assay [6] was “inactive”.
In the case of `CCN1CCN(CC(=O)Nc2ccc(-c3cccc4c(=O)cc(N5CCOCC5)oc34)c3sc4ccccc4c23)CC1`, the Potency in assay [1] is 5.9 µM (active); in assay [3], 13.3 µM (active); in assay [6], 0.469 µM (active); in assay [8], 20.9 µM (active). Besides, the outcome in assay [2] was inactive. In addition, the viability (% of control) in assay [4] came to 0.621%. Besides, the viability, percent of control in assay [5] is 0.638%.
As to `CC(C)(O)CCc1ccc(OCc2cc(-c3cccc(OC(F)F)c3)c3ncccc3c2)cc1`, the Potency result in assay [1] and in assay [8] was “inactive” throughout. In addition, the outcome in assay [2] was inactive. In addition, the Potency in assay [3] is 23.7 µM (active). Further, the viability (% of control) in assay [4] came out at 60.9%. The viability, percent of control in assay [5] is 7.17%.
Turning to `O=C(NCCS(=O)(=O)c1ccc(C(F)(F)F)cn1)c1ccc(Cl)cc1`, the Potency entry in assay [1], in assay [3], in assay [6] and in assay [8] was “inactive” in each case. Also, the compound was classed as inactive in assay [2]. Besides, in assay [4], the viability (% of control) was determined as 96.1%. Also, the viability, percent of control in assay [5] was 92%.
As for `Nc1nc(Nc2ccc(S(N)(=O)=O)cc2)nn1C(=O)c1c(F)cccc1F`, the Potency in assay [1] was 9.35 µM (active); in assay [3], 0.473 µM (active); in assay [6], 5.26 µM (active); in assay [8] it was 14.8 µM (active). In addition, the result in assay [2] was inactive. Besides, the viability (% of control) in assay [4] was determined as 6.19%. The viability, percent of control in assay [5] was found to be 49.5%.
As to `CCC[C@H](NC(=O)C(C#N)=Cc1cccc(Br)n1)c1ccccc1`, the Potency in assay [1] was 2.96 µM (active); in assay [3] it was 2.11 µM (active); in assay [8], 1.87 µM (active). Moreover, in assay [2], the outcome was inactive. In addition, in assay [4], the viability (% of control) is 3.01%. Besides, in assay [5], the viability, percent of control came to 2.62%.
Take `COc1cc2ncnc(Nc3ccc(F)c(Cl)c3)c2cc1NC(=O)C=CCN1CCCCC1`: the Potency in assay [1] is 20.9 µM (active); in assay [3], 16.8 µM (active); in assay [8] it was 23.5 µM (active). For the same compound, the compound was called inactive in assay [2]. Moreover, in assay [4], the viability (% of control) was -0.755%. Moreover, the viability, percent of control in assay [5] came out at 0.0432%.
For the compound `COc1ccc(CC2SC(=O)NC2=O)cc1C(=O)NCc1ccc(C(F)(F)F)cc1` (stereo not given), the Potency entry in assay [1], in assay [3] and in assay [8] was “inactive” each time. For the same compound, the compound was called inactive in assay [2]. Also, the viability (% of control) in assay [4] is 71.9%. In addition, the viability, percent of control in assay [5] stood at 66%.
Regarding `CC[C@@H]1C(=O)N(C)c2cnc(Nc3ccc(C(=O)NC4CCC(N5CCN(CC6CC6)CC5)CC4)cc3OC)nc2N1C(C)C` (stereo not given in full), the values for the Potency in assay [1], in assay [3] and in assay [8] were 13.2 µM (active), 5.3 µM (active) and 26.4 µM (active), respectively. Further, the compound was classed as inactive in assay [2]. Also, the viability (% of control) in assay [4] is 3.58%. Moreover, the viability, percent of control in assay [5] worked out at 4.22%.
On to `CC[C@@H]1C(=O)N(C)c2cnc(Nc3ccc(C(=O)NC4CCN(C)CC4)cc3OC)nc2N1C1CCCC1`, for which the Potency is 16.6 µM (active) in assay [1], 13.3 µM (active) in assay [3], 1.18 µM (active) in assay [6] and 29.6 µM (active) in assay [8]. Besides, the compound was called inactive in assay [2]. Further, the viability (% of control) in assay [4] came out at 4.43%. Also, the viability, percent of control in assay [5] was 5.81%.
For `C[C@]1(CO)CN(c2cc(C(=O)Nc3ccc4c(c3)-c3c(c(C(N)=O)nn3-c3ccc(F)cc3)CC4)c(Cl)cn2)C[C@@]1(C)CO`, the Potency result in assay [1] is “inactive”. Besides, the result in assay [2] was inactive. For the same compound, the Potency is 5.95 µM (active) in assay [3], 14.8 µM (active) in assay [6] and 16.6 µM (active) in assay [8]. For the same compound, the viability (% of control) in assay [4] was 18.6%. The viability, percent of control in assay [5] is 23.3%.
Turning to `NC(=O)Nc1cc(-c2cccc(F)c2)sc1C(=O)N[C@H]1CCCNC1`, the Potency is 1.32 µM (active) in assay [1], 14.9 µM (active) in assay [3] and 0.0418 µM (active) in assay [6]. Moreover, the outcome in assay [2] was inactive. Moreover, the viability (% of control) in assay [4] stood at 5.07%. Moreover, the viability, percent of control in assay [5] was determined as 19.6%.
For `COc1cc2c(Oc3ccc(NC(=O)C4(C(=O)Nc5ccc(F)cc5)CC4)cc3F)ccnc2cc1OCCCN1CCOCC1`, the Potency is 16.6 µM (active) in assay [1] and 16.8 µM (active) in assay [3]. Besides, the compound was called inactive in assay [2]. In assay [4], the viability (% of control) was 2.25%. In assay [5], the viability, percent of control was determined as 3.9%. In addition, in assay [6], the Potency entry was “inactive”.
Take `O=C(NC1CCNCC1)c1[nH]ncc1NC(=O)c1c(Cl)cccc1Cl`: the Potency was 209 nM (active) and 296 nM (active) in assay [1]; 33.5 nM (active) and 66.8 nM (active) in assay [3]; 0.118 µM (active) in assay [6]; 332 nM (active) and 264 nM (active) in assay [8]. In assay [2], the outcome was inactive. For the same compound, the viability (% of control) in assay [4] was 1.51% and 1.72%. Further, the viability, percent of control in assay [5] was 45.8% and 42.8%.
On to `O=C(O)[C@H](Cc1c[nH]c2ccccc12)N1C(=O)c2ccccc2C1=O`, for which the Potency result in assay [1], in assay [3], in assay [6] and in assay [8] was “inactive” in each case. In assay [2], the call was inactive. In addition, the viability (% of control) in assay [4] was 104%. For the same compound, the viability, percent of control in assay [5] turned out to be 130%.
`Nc1ccccc1NC(=O)c1ccc(CNc2nccc(-c3cccnc3)n2)cc1`: the Potency in assay [1] was 14.8 µM (active); in assay [3] it was 0.15 µM (active); in assay [6], 20.9 µM (active). The outcome in assay [2] was inactive. Besides, the viability (% of control) in assay [4] came out at 2.31%. The viability, percent of control in assay [5] is 4.64%. Moreover, in assay [8], the Potency entry is “inactive”.
In the case of `Cc1[nH]nc2ccc(-c3cncc(OC[C@@H](N)Cc4ccccc4)c3)cc12`, the Potency was 4.69 µM (active) in assay [1], 0.168 µM (active) in assay [3], 1.32 µM (active) in assay [6] and 2.35 µM (active) in assay [8]. The compound was called inactive in assay [2]. In assay [4], the viability (% of control) was -0.774%. In addition, the viability, percent of control in assay [5] stood at 4.82%.
